In PubChem BioAssay (EPA / NIEHS) one finds outcome and AC50 data, which are given here for eleven compounds.

Read-out in assay [1]: Collagen III, COL3A1 (gene 1281)
The assay is described as follows: BSK_MyoF_CollagenIII: BioMAP Diversity Plus: MyoF Assay for Collagen III Biomarker Activity (AID 2284239). Particulars: primary human lung fibroblasts. Summed up:
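Multiplexed cell assay in lung fibroblasts, harvested at 24 h post-dose. Collagen III detected by ELISA, with positive-direction fitting relative to DMSO vehicle.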

Read-out in assay [2]: Interleukin 17F (IL17F), IL17F (gene 112744)
The assay is described as follows: BSK_BT_xIL17F: BioMAP Diversity Plus: BT Assay for Interleukin 17F (IL17F) Biomarker Activity (AID 2284243). The note with it: primary human B cells with PBMC. Summed up:
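Luminex readout of IL-17F secretion, 24 h; cells: human B cells with PBMC; positive-direction analysis, DMSO control.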

Read-out in assay [3]: Actin alpha 1 (ACTA1), ACTA1 (gene 58)
The assay is described as follows: BSK_MyoF_ACTA1: BioMAP Diversity Plus: MyoF Assay for Actin alpha 1 (ACTA1) Biomarker Activity (AID 2284244). Particulars: primary human lung fibroblasts. Summed up:
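alpha-SMA levels read by ELISA against DMSO baseline, 24 h post-dose, in primary human lung fibroblasts. Parallel cultures stained with 0.1% SRB after 10% TCA fixation (560 nm) to flag overt cytotoxicity.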

Read-out in assay [4]: Interleukin 2 (IL2), IL2 (gene 3558)
Description: BSK_BT_xIL2: BioMAP Diversity Plus: BT Assay for Interleukin 2 (IL2) Biomarker Activity (AID 2284245). Particulars: primary human B cells with PBMC. Summed up:
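Secreted IL-2 was read by Luminex xMAP from B cells co-cultured with PBMC (human primary) 24 h post-dosing; activity was analysed as gain of signal relative to DMSO vehicle.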

Read-out in assay [5]: Collagen IV, COL4A1 (gene 1282)
Description: BSK_MyoF_CollagenIV: BioMAP Diversity Plus: MyoF Assay for Collagen IV Biomarker Activity (AID 2284247). Particulars: primary human lung fibroblasts. Summed up: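 Collagen IV quantified by ELISA in human lung fibroblast cultures 24 h after chemical treatment, with DMSO as baseline. Parallel SRB staining (0.1% SRB after TCA fixation, 560 nm) flags overt cytotoxicity.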

Read-out in assay [6]: Plasminogen activator inhibitor-1 (PAI1), SERPINE1 (gene 5054)
The assay is described as follows: BSK_MyoF_PAI1: BioMAP Diversity Plus: MyoF Assay for Plasminogen activator inhibitor-1 (PAI1) Biomarker Activity (AID 2284256).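 For outcome: PAI-1 protein level measured by ELISA in fibroblast cultures; PAI-1 read 24 h after compound addition.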 Particulars: primary human lung fibroblasts. Summed up:
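In this multiplexed primary-cell system, fibroblasts from human lung received compound for 24 h before ELISA detection of PAI-1; overt toxicity was checked by SRB (0.1%, TCA-fixed, 560 nm) in parallel wells.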

Read-out in assay [7]: Interleukin-8 (IL8), CXCL8 (gene 3576)
Description: BSK_MyoF_IL8: BioMAP Diversity Plus: MyoF Assay for Interleukin-8 (IL8) Biomarker Activity (AID 2284261). Particulars: primary human lung fibroblasts. The method, boiled down: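 DMSO-normalised, upward-fitted IL-8 ELISA signal; human lung fibroblasts, 24 h chemical treatment.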

Read-out in assay [8]: Collagen I, COL1A1 (gene 1277)
Description: BSK_hDFCGF_CollagenI: BioMAP Diversity Plus: hDFCGF Assay for Collagen I Biomarker Activity (AID 2284250). Particulars: primary human foreskin fibroblasts. Summed up: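 Collagen I quantified by ELISA 24 h after chemical dosing of human dermal fibroblast primary cells, with parallel SRB staining (0.1%, TCA-fixed, 560 nm) for overt cytotoxicity.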

Read-out in assay [9]: Interferon-inducible T-cell alpha chemoattractant (ITAC), CXCL11 (gene 6373)
The assay is described as follows: BSK_hDFCGF_ITAC: BioMAP Diversity Plus: hDFCGF Assay for Interferon-inducible T-cell alpha chemoattractant (ITAC) Biomarker Activity (AID 2284251). The note with it: primary human foreskin fibroblasts. Summed up: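 Measured by ELISA, the chemokine level serves as the endpoint in human skin fibroblast primary cultures 24 h after compound addition. Increases relative to DMSO-treated wells define activity.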

Read-out in assay [10]: Plasminogen activator inhibitor-1 (PAI1), SERPINE1 (gene 5054)
The assay is described as follows: BSK_KF3CT_PAI1: BioMAP Diversity Plus: KF3CT Assay for Plasminogen activator inhibitor-1 (PAI1) Biomarker Activity (AID 2284252). Particulars: primary human keratinocytes with fibroblasts. Summed up: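 PAI-1 levels quantified by ELISA after 24 h compound exposure of primary human skin keratinocytes co-cultured with fibroblasts. Activity is the gain relative to DMSO; cytotoxicity tracked in parallel cultures via SRB staining.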

Read-out in assay [11]: Interleukin-8 (IL8), CXCL8 (gene 3576)
The assay is described as follows: BSK_KF3CT_IL8: BioMAP Diversity Plus: KF3CT Assay for Interleukin-8 (IL8) Biomarker Activity (AID 2284254). Particulars: primary human keratinocytes with fibroblasts. Summed up: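 Using parallel SRB-stained cultures to flag overt toxicity, the study quantified IL-8 by ELISA in human keratinocyte–foreskin fibroblast co-cultures 24 h after dosing, with DMSO as negative control and baseline.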

Assay [12] in a line: TAMU_PeakParms_SingleDonor1434_QT: Texas A&M University (TAMU) 1.5-hr Human Induced Pluripotent Stem Cell (iPSC)-derived Cardiomyocytes Calcium (Ca+2) Flux Assay for Cardiotoxicity: QT (decay-rise ratio) (AID 2284235; active = hit-call score of the fitted dose curve at least 0.9, where 1 is the maximum). Summed up:
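Decay/rise ratio of calcium-flux fluorescence scored after 90 min exposure (37C) of donor 1434 iPSC cardiomyocytes to 0.2–100 uM (0.5% DMSO). Beat-cessation and severe-notch points removed; POD is EC05, a 5% rise over DMSO.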

Assay [13] in a line: CCTE_Mundy_HCI_Cortical_NOG_BPCount: CCTE's Neurite Outgrowth Assay in rat cortical cells for Branch Point Count, Mundy Lab (AID 2284237). Summed up: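 Measured 50.33 h after dosing, this morphology endpoint uses rat primary cortical cultures labelled for betaIII-tubulin. Branch points are quantified by high-content imaging, with DMSO as negative control and baseline.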
A short description of assay [14]: CCTE_Mundy_HCI_hNP1_Casp3_7: CCTE's Caspase-Glo 3/7 Assay in human neuroprogenitor cells for Apoptosis, Mundy Lab (AID 2284240). Summed up:
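Luminescent caspase-3/7 readout, 26.5 h post-dose, in human neural progenitor cells from WA09 embryonic stem cells. Cells grew 40–44 h at 37 °C, 5% CO2 before chemical addition. Activity analysed as signal increase over DMSO baseline.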

Assay [15] in a line: CCTE_Mundy_HCI_hNP1_CellTiter: CCTE's Cell Titer-Glo 2 Assay in human neuroprogenitor cells for Viability, Mundy Lab (AID 2284241; active = hit-call score of the fitted dose curve at least 0.9, where 1 is the maximum). Summed up: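 Viability read as luminescent ATP content (CellTiter-Glo, 30 min room temperature) twenty-four hours after dosing, relative to DMSO. Cells: WA09-derived hNP1 neuroprogenitors on poly-L-ornithine/laminin, plated 40 to 44 hours before chemical.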
(In general: Cellular ATP, detected with luciferase, serves as a proxy for viable cell number.)

“And” between values parts separate entries of the source, which are not always exact repeats. Identical values can stand only once. Results filed as inconclusive are left out. The source made the active and inactive calls. Rule for the calls, unless noted: active = hit-call score of the fitted dose curve at least 0.9, where 1 is the maximum; inactive = score below 0.9.

Usually AC50 stands for the midpoint of the concentration-response curve, whichever way the signal moves.

With `O=c1c2ccccc2oc2ccccc12`, the result in assay [1], in assay [3], in [4], in assay [5], in assay [6] and in assay [7] was inactive. For the same compound, the AC50 in assay [2] is 3.97 µM (active).

As to `CO[Si](OC)(OC)c1ccccc1`, the result in [8], in [9], in assay [10] and in [11] was inactive.

Turning to `CCCCCCCCCCCCCCCC[N+](C)(C)CC`, the AC50 in [1] was 0.967 µM (active); in assay [2], 2.28 µM (active); in [3], 0.757 µM (active); in assay [4] it was 1.26 µM (active); in [5], 3.25 µM (active); in assay [6] it was 2.65 µM (active). The outcome in assay [7] was inactive.

Consider `C=CCOc1c(Br)cc(Br)cc1Br`, for which the AC50 in assay [1] was 26.2 µM (active); in [2] it was 26.8 µM (active); in assay [3], 24.4 µM (active); in assay [5], 5.88 µM (active); in assay [6] it was 26.6 µM (active). The result in assay [4] and in assay [7] was inactive.

Turning to `CN1C(=O)N(C)C(O)C1O` (stereo not drawn), the outcome in assay [8], in assay [9], in assay [10] and in [11] was inactive.

With `CCCCC/C=C\C/C=C\CCCCCCCC(=O)OC`, the AC50 in [1] was 20 µM (active); in assay [2], 25.2 µM (active); in [3] it was 29.4 µM (active); in assay [4] it was 28.9 µM (active). Further, the outcome in assay [5], in assay [6] and in assay [7] was inactive.

As for `O=C(O)CCCC[C@@H]1SC[C@@H]2NC(=O)N[C@@H]21`, the outcome in assay [12] was inactive.

`S=C(NC1CCCCC1)NC1CCCCC1`: the result in assay [1], in assay [2], in assay [3], in [5], in assay [6] and in assay [7] was inactive. Further, in [4], the AC50 is 27.6 µM (active).

For `CCOC(=O)c1ccccc1C(=C1C=C(Br)C(=O)C(Br)=C1)c1cc(Br)c(O)c(Br)c1`, the AC50 in assay [8] is 3.27 µM (active); in assay [9], 4.39 µM (active) and 4.49 µM (active); in assay [10], 3.18 µM (active) and 3.06 µM (active). Further, the outcome in assay [11] was inactive.

Turning to `N[C@H]1C(O)O[C@H](CO)[C@H](O)[C@@H]1O` (stereo partly drawn), the compound was classed as inactive in assay [13], in [14] and in assay [15].

Consider `CCOc1nc(F)cc2nc(S(=O)(=O)Nc3c(Cl)cccc3C(=O)OC)nn12`, for which the result in assay [1], in [2], in assay [3], in [4], in [5] and in assay [6] was inactive. For the same compound, the outcome in assay [7] was inactive.
